SMILES strings stand for the structures. Values without a mark were called inactive. Inconclusive results are not listed. Where a call stands in place of a potency, no number is given. Calls of active or inactive are those of the source. Calls come from the whole dose curve.

Chain of Acetylcholinesterase (Homo sapiens) (P22303 whole entry, looked up): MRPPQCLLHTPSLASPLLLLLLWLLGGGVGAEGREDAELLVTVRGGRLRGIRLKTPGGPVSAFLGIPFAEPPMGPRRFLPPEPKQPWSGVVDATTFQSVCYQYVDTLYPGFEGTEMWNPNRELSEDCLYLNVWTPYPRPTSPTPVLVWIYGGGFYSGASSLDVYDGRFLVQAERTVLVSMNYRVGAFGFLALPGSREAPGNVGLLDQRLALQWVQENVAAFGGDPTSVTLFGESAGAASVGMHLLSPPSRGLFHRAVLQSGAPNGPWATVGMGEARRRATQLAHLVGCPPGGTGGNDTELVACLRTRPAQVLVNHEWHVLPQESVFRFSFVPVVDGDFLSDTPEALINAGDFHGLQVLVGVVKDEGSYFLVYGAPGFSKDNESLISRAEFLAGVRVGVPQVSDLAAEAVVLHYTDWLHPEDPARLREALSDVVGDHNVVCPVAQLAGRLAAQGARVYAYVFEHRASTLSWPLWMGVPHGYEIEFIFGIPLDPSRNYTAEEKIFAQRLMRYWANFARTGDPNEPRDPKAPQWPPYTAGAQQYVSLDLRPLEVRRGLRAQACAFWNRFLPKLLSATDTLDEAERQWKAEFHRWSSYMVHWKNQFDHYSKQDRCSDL

For one assay, the target named is Acetylcholinesterase (Homo sapiens) (UniProt P22303). The assay is described as follows: Acetylcholinesterase (AChE) small molecule antagonists: colormetric cell-based qHTS assay (AID 1347395). Note: nearly all actives have a fitted effect of over 30% in size. As to conditions: SH-SY5Y cells AChE activity, colorimetric (Ellman); series mostly up to 115 µM. In outline:
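Cells (SH-SY5Y, 2,000 per well) are seeded and left overnight at 37 C. Compound is added for 30 min, then DTNB and acetylthiocholine for a further 90 min at 37 C before absorbance-based thiocholine detection.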
Background: In qHTS, concentration-response curves come from the screen itself.
For the compound `[O-][n+]1cccc(CO)c1`, the Potency result is “inactive”.

On to `Nc1ccc(C(=O)OCC(O)CO)cc1` (centres undefined), for which the Potency result is “inactive”.

Turning to `CC(C)=CCCC(C)C=O` (centres undefined), the Potency entry is “inactive”.

Consider `O=P(O)(O)C(O)(Cc1cccnc1)P(=O)(O)O`, for which the Potency entry was “inactive”.

Turning to `COC(=O)CCCCCCCCC(=O)OC`, the Potency entry was “inactive”.

Consider `O=C1CCCN1CCO`, for which the Potency entry was “inactive”.

As to `CCN1CCOCC1`, the Potency entry is “inactive”.

Consider `COc1ccc(COC=O)cc1`, for which the Potency result is “inactive”.

Take `FC(F)(F)C(F)(F)C(F)(F)C(F)(F)C(F)(F)C(F)(F)CCI`: the Potency result is “inactive”.

Turning to `OCC(O)c1ccccc1` (centres undefined), the Potency result is “inactive”.

Consider `Nc1nc(-c2ccccc2)cs1`, for which the Potency result is “inactive”.

With `COc1ccc(Cl)cc1C`, the Potency result is “inactive”.

For the compound `O=S(=O)(O)c1ccccc1O`, the Potency entry was “inactive”.

For `COc1ccc(C(=O)Nc2nc3ccccc3c(NCc3ccccc3)c2C#N)cc1`, the Potency entry was “inactive”.

For the next assay the target is unchanged. Briefly: Acetylcholinesterase (AChE) small molecule antagonists: enzyme-based qHTS assay (AID 1347397). Note: nearly all actives have a fitted effect of over 55% in size. The note with it: Potency: AChE enzyme activity inhibition; outcome: AChE enzyme activity inhibition; series mostly up to 115 µM. The gist of the method:
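Enzyme inhibition was scored from DTNB-detected thiocholine formed by recombinant human AChE acting on acetylthiocholine. The 30 min compound preincubation and 10 min substrate reaction were both run at room temperature, with DMSO as vehicle control.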
In the case of `CCC(CO)(CO)[N+](=O)[O-]`, the Potency entry was “inactive”.

`c1ccc2c(c1)ccc1c3ccccc3ccc21`: the Potency result was “inactive”.

As to `CCSCC`, the Potency result is “inactive”.

As to `Nc1ccc(C(=O)NCC(=O)O)cc1`, the Potency result is “inactive”.

Turning to `C=CCN1CCc2nc(N)sc2CC1`, the Potency result was “inactive”.

Take `CCC(C)CCCC(C)(C)O` (centres undefined): the Potency result is “inactive”.

With `Cc1ccc(N(CCO)CCO)cc1`, the Potency entry was “inactive”.

As for `CCOC(=O)C(C)Oc1ccc(Oc2nc3ccc(Cl)cc3o2)cc1` (centres undefined), the Potency entry is “inactive”.

For `Clc1ccccc1-c1nc(-c2ccncc2)no1`, the Potency result was “inactive”.

In the case of `CCC(C(=O)OCCOCCN(CC)CC)c1ccccc1` (centres undefined), the Potency entry is “inactive”.

On to `COc1ccc(-c2coc3cc(O)ccc3c2=O)cc1`, for which the Potency result is “inactive”.

Consider `NCC(=O)O`, for which the activity change, negative = inhibition is 0.147% [at 23.6 µM].

In the case of `CC/C=C\CCOC(=O)C(C)C`, the Potency entry is “inactive”.

`CC(C)C(=O)O`: the Potency result is “inactive”.

For `NCC1CCCC(CN)C1` (centres undefined), the Potency result was “inactive”.

Regarding `CC(C)(O)Cc1ccccc1`, the Potency result is “inactive”.

With `CCN(CC)C(=O)N(CC)CC`, the Potency result was “inactive”.

`C=C(C)C(=O)OCCCCCCCCCCOC(=O)C(=C)C`: the Potency result is “inactive”.

For the compound `C#CC(O)CCCCC` (centres undefined), the Potency entry is “inactive”.

In the case of `O=C1NC(=O)c2cc([N+](=O)[O-])ccc21`, the Potency entry is “inactive”.

Regarding `COc1cc(C(C)C)ccc1C`, the activity change, negative = inhibition was 1.63% [at 23.6 µM].

Take `COC(=O)C1=C(C)NC(C)=C(C(=O)OC(C)C)C1c1cccc2nonc12` (centres undefined): the Potency result was “inactive”.

Take `Cc1occc1C(=O)Nc1ccc(C(=O)N2CCC(F)(F)/C(=C\C(=O)N3CCC(N4CCCCC4)CC3)c3ccccc32)cc1`: the Potency entry was “inactive”.

For the compound `NC1CCN(c2nc3c(cc2F)c(=O)c(C(=O)O)cn3-c2ccc(F)cc2F)C1` (centres undefined), the Potency entry is “inactive”.

For `O=Cc1cc(O)ccc1Br`, the Potency entry was “inactive”.

For `c1csc(SSc2cccs2)c1`, the Potency entry is “inactive”.

With `[O-][n+]1cccc(CO)c1`, the Potency entry was “inactive”.

Turning to `Nc1ccc(C(=O)OCC(O)CO)cc1` (centres undefined), the Potency entry is “inactive”.

Consider `CC(C)=CCCC(C)C=O` (centres undefined), for which the Potency result was “inactive”.

With `O=P(O)(O)C(O)(Cc1cccnc1)P(=O)(O)O`, the Potency entry was “inactive”.

Consider `COC(=O)CCCCCCCCC(=O)OC`, for which the Potency result was “inactive”.

As for `O=C1CCCN1CCO`, the Potency entry is “inactive”.

In the case of `CCN1CCOCC1`, the Potency entry is “inactive”.

Regarding `COc1ccc(COC=O)cc1`, the Potency entry was “inactive”.

Regarding `FC(F)(F)C(F)(F)C(F)(F)C(F)(F)C(F)(F)C(F)(F)CCI`, the Potency result was “inactive”.

With `OCC(O)c1ccccc1` (centres undefined), the Potency result was “inactive”.

Consider `Nc1nc(-c2ccccc2)cs1`, for which the Potency result is “inactive”.

For `COc1ccc(Cl)cc1C`, the Potency result was “inactive”.

Regarding `O=S(=O)(O)c1ccccc1O`, the Potency result was “inactive”.

With `COc1ccc(C(=O)Nc2nc3ccccc3c(NCc3ccccc3)c2C#N)cc1`, the Potency entry was “inactive”.

A further assay shares this target. Briefly: Acetylcholinesterase (AChE) small molecule antagonists: fluorescence cell-based qHTS assay (AID 1347398). Note: nearly all actives have a fitted effect of over 50% in size. As to conditions: SH-SY5Y cells; Potency: AChE activity; outcome: AChE activity; series mostly up to 115 µM. In outline:
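Endogenous acetylcholinesterase of SH-SY5Y neuroblastoma cells is measured in situ. After overnight attachment and 30 min compound exposure, cells receive acetylthiocholine and Thiolite Green; fluorescence is read after 40 min at room temperature.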
For `CCC(CO)(CO)[N+](=O)[O-]`, the Potency entry was “inactive”.

For `c1ccc2c(c1)ccc1c3ccccc3ccc21`, the Potency result is “inactive”.

Consider `CCSCC`, for which the Potency result was “inactive”.

Consider `Nc1ccc(C(=O)NCC(=O)O)cc1`, for which the Potency result was “inactive”.

For `C=CCN1CCc2nc(N)sc2CC1`, the Potency result is “inactive”.

On to `CCC(C)CCCC(C)(C)O` (centres undefined), for which the Potency result was “inactive”.

For the compound `Cc1ccc(N(CCO)CCO)cc1`, the Potency entry is “inactive”.

As to `CCOC(=O)C(C)Oc1ccc(Oc2nc3ccc(Cl)cc3o2)cc1` (centres undefined), the Potency entry was “inactive”.

As to `Clc1ccccc1-c1nc(-c2ccncc2)no1`, the Potency result is “inactive”.

As for `CCC(C(=O)OCCOCCN(CC)CC)c1ccccc1` (centres undefined), the Potency result is “inactive”.

As to `COc1ccc(-c2coc3cc(O)ccc3c2=O)cc1`, the Potency result is “inactive”.

Regarding `NCC(=O)O`, the activity change, negative = inhibition is 6.61% [at 23.8 µM].

Regarding `CC/C=C\CCOC(=O)C(C)C`, the Potency entry was “inactive”.

Consider `CC(C)C(=O)O`, for which the Potency result is “inactive”.

Consider `NCC1CCCC(CN)C1` (centres undefined), for which the Potency result was “inactive”.

Regarding `CC(C)(O)Cc1ccccc1`, the Potency result is “inactive”.

As for `CCN(CC)C(=O)N(CC)CC`, the Potency result was “inactive”.

Regarding `C=C(C)C(=O)OCCCCCCCCCCOC(=O)C(=C)C`, the Potency result is “inactive”.

On to `C#CC(O)CCCCC` (centres undefined), for which the Potency result was “inactive”.

For the compound `O=C1NC(=O)c2cc([N+](=O)[O-])ccc21`, the Potency result was “inactive”.

Regarding `COc1cc(C(C)C)ccc1C`, the activity change, negative = inhibition is 2.94% [at 23.8 µM].

Regarding `COC(=O)C1=C(C)NC(C)=C(C(=O)OC(C)C)C1c1cccc2nonc12` (centres undefined), the Potency result was “inactive”.

On to `Cc1occc1C(=O)Nc1ccc(C(=O)N2CCC(F)(F)/C(=C\C(=O)N3CCC(N4CCCCC4)CC3)c3ccccc32)cc1`, for which the Potency entry is “inactive”.

Take `NC1CCN(c2nc3c(cc2F)c(=O)c(C(=O)O)cn3-c2ccc(F)cc2F)C1` (centres undefined): the Potency entry is “inactive”.

As to `O=Cc1cc(O)ccc1Br`, the Potency result is “inactive”.

In the case of `c1csc(SSc2cccs2)c1`, the Potency entry is “inactive”.

With `[O-][n+]1cccc(CO)c1`, the Potency result was “inactive”.

Take `Nc1ccc(C(=O)OCC(O)CO)cc1` (centres undefined): the Potency entry is “inactive”.

Take `CC(C)=CCCC(C)C=O` (centres undefined): the Potency result is “inactive”.

`O=P(O)(O)C(O)(Cc1cccnc1)P(=O)(O)O`: the Potency result is “inactive”.

Regarding `COC(=O)CCCCCCCCC(=O)OC`, the Potency result is “inactive”.

Consider `O=C1CCCN1CCO`, for which the Potency entry is “inactive”.

As for `CCN1CCOCC1`, the Potency entry was “inactive”.

As to `COc1ccc(COC=O)cc1`, the Potency result was “inactive”.

In the case of `FC(F)(F)C(F)(F)C(F)(F)C(F)(F)C(F)(F)C(F)(F)CCI`, the Potency entry was “inactive”.

Consider `OCC(O)c1ccccc1` (centres undefined), for which the Potency entry was “inactive”.

Regarding `Nc1nc(-c2ccccc2)cs1`, the Potency entry is “inactive”.

On to `COc1ccc(Cl)cc1C`, for which the Potency result is “inactive”.

As to `O=S(=O)(O)c1ccccc1O`, the Potency entry was “inactive”.

Take `COc1ccc(C(=O)Nc2nc3ccccc3c(NCc3ccccc3)c2C#N)cc1`: the Potency entry was “inactive”.

Source of the values: PubChem BioAssay (Tox21).
